In the library only some 3.5% were active in any assay of this set; here they are far more common.
Pf apPOL inh: Pf-apPOL inhibitors, biochemical, fluorescence | inhibition, % at 10 µM | Plasmodium falciparum apicoplast DNA polymerase (apPOL) | Recombinant Pf-apPOL, molecular beacon fluorescence, 1.5 h | hit rate 0.25% among 210,000 | AID 1794808, 2022
mHTT CaM bind: mutant huntingtin-calmodulin interaction inhibitors – biochemical, AlphaScreen, primary screen | P42858 | AlphaScreen His-mHTT/GST-CaM binding, luminescence | inhibition, % at 15 µM | hit rate 3.6% among 190,000 | AID 1671202, 2021;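 further: 0% = both proteins with DMSO and 100% = one protein alone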
* = called active by the depositor. No stated cut-off is given here; in the data, active means inhibition above about 50%; inactive means the rest.

`CN(C)c1ccc(CNc2ccc3c(c2)ncn3C)cc1` gave Pf apPOL inh -4 and mHTT CaM bind 20.
Cc1ccc(/C=C2\N=C(c3ccccc3Cl)OC2=O)cc1 was read as Pf apPOL inh -2 and mHTT CaM bind 4.
For COc1ccc2nc(SCc3cccc([N+](=O)[O-])c3)nc(C)c2c1 the results were Pf apPOL inh 11 and mHTT CaM bind -3.
Screening CC(=O)Nc1ccccc1NC(=O)COc1cccc(C)c1 returned Pf apPOL inh 6 and mHTT CaM bind -1.
`COc1ccc(C2CC(c3ccc(C)cc3C)=NN2C(=O)CN2CCOCC2)cc1` (stereo not given) gave Pf apPOL inh -6 and mHTT CaM bind 63*.
For C=CCOc1ccc(C(Nc2ccccn2)c2ccc3ccc(C)nc3c2O)cc1 (stereo not given) the results were Pf apPOL inh -5 and mHTT CaM bind 67*.
N#CC1=C(S)NC(O)(c2ccccc2)C([n+]2ccc3ccccc3c2)C1c1ccc(F)cc1 (stereo not given) was read as Pf apPOL inh -2 and mHTT CaM bind 75*.
`Fc1cccc(CN2CCc3nc(N4CCN(c5ccccn5)CC4)ncc3C2)c1F` gave Pf apPOL inh -7 and mHTT CaM bind 29.
CCc1onc(C)c1C1CCCN1Cc1cccc(OC)c1O (stereo not given) was read as Pf apPOL inh 3 and mHTT CaM bind 10.
Screening Oc1cccc2ccc(Oc3cccc4cccnc34)nc12 returned Pf apPOL inh -3 and mHTT CaM bind 2.
`O=C(Nc1sc2c(c1C(=O)Nc1ccc(Br)cc1)CCCCC2)c1cccnc1` gave Pf apPOL inh 6 and mHTT CaM bind 3.
For COCCCNC(=O)c1cnn2c(C)c(Cc3cc(C)ccc3C)c(C)nc12 the results were Pf apPOL inh -11 and mHTT CaM bind 42.
CCOc1ccc(/C=C2\Sc3ccccc3C2=O)cc1 was read as Pf apPOL inh 2 and mHTT CaM bind 1.
For Cc1ccc2nc(NC(=O)C3CC(=O)N(CCc4c[nH]c5ccc(F)cc45)C3)sc2c1 (stereo not given) the results were Pf apPOL inh -1 and mHTT CaM bind 91*.
`N#CC1=C(N)n2c(s/c(=C\c3ccc(O)cc3)c2=O)=C(C(N)=O)C1c1ccc(O)cc1` (stereo not given) gave Pf apPOL inh -4 and mHTT CaM bind 53*.
Screening CC1=NN(c2ccccc2)C(=O)/C1=C/C=C/c1ccccc1 returned Pf apPOL inh -2 and mHTT CaM bind 71*.
CCOc1ccc(CN2CCCC2c2c(C)noc2C)cc1 (stereo not given) was read as Pf apPOL inh -7 and mHTT CaM bind -17.
CCc1nnc(NC(=O)c2cc(OC)c(OC)c(OC)c2Br)s1 was read as Pf apPOL inh 80* and mHTT CaM bind 6.
Screening Cc1ccc(C(=O)Nc2c3c(nn2-c2cccc(C)c2C)CSC3)cc1[N+](=O)[O-] returned Pf apPOL inh 4 and mHTT CaM bind 6.
`O=C(c1n[nH]c2ccccc12)N1CCc2nc3cc(-c4ccccc4)[nH]n3c(=O)c2C1` gave Pf apPOL inh 5 and mHTT CaM bind 16.
For O=C1CC(c2ccccc2)CC2=C1C(c1ccc(Cl)cc1)Nc1ccccc1N2 (stereo not given) the results were Pf apPOL inh 10 and mHTT CaM bind 45.
`COc1ccccc1CC(=O)N1CCCC1c1ccc(C)cc1` (stereo not given) gave Pf apPOL inh -2 and mHTT CaM bind -5.
Screening OCC1OC(OCC2OC(OC3(CO)OC(CO)C(O)C3O)C(O)C(O)C2O)C(O)C(O)C1O (stereo not given) returned Pf apPOL inh -14.
For CCC(=O)N1CCc2c(c(C(=O)NCc3cccc(C)c3)nn2C)C1 the results were Pf apPOL inh 30 and mHTT CaM bind 26.
COc1cc(C2N(c3ccc(Cl)c(Cl)c3)C(=O)C3CCCN32)cc(OC)c1OC (stereo not given) was read as Pf apPOL inh -6 and mHTT CaM bind 100*.
COc1cc(NC(=O)N2CC3CCCN3c3ccccc32)cc(OC)c1 (stereo not given) was read as Pf apPOL inh 4 and mHTT CaM bind 50.
O=C1C=C(SCc2c(F)cccc2Cl)CC(c2ccccc2)C1 (stereo not given) was read as Pf apPOL inh 2.
Screening O=[N+]([O-])c1ccccc1C1Oc2ccccc2C2CC(c3cccs3)=NN21 (stereo not given) returned Pf apPOL inh -7 and mHTT CaM bind 20.
For CCCc1oc2cc(O)c(CC)cc2c(=O)c1-c1ccc2c(c1)OCO2 the results were Pf apPOL inh 10 and mHTT CaM bind -1.
`COc1ccc(C2Oc3ccccc3C3CC(c4ccc(C)o4)=NN32)cc1` (stereo not given) gave Pf apPOL inh -7 and mHTT CaM bind 60*.
`COc1ccc(C=C2Oc3cc(C)cc(O)c3C2=O)cc1` gave Pf apPOL inh 4 and mHTT CaM bind 38.
CC(C)CCNC(=O)N1CCC(c2cc(N)on2)CC1 was read as Pf apPOL inh -6 and mHTT CaM bind -10.
CCCCC(=O)N1CCN(c2cc(C)nc(-c3cccc(F)c3)n2)CC1 was read as Pf apPOL inh -2 and mHTT CaM bind 2.
`Cc1ccnc(NC(c2ccccc2[N+](=O)[O-])c2ccc3cccnc3c2O)c1` (stereo not given) gave Pf apPOL inh -3 and mHTT CaM bind 100*.
